The list is not random: actives were taken first. Their share in the collection is about 19%.
TDP1 cell noCPT = qHTS for Inhibitors of human tyrosyl-DNA phosphodiesterase 1 (TDP1): qHTS in cells in absence of CPT; DT40 Tdp1-/- hTDP1 cells, no CPT, ATP luminescence, 48 h; Potency, µM (highest dose often 46.2 µM), for inactives: at the top dose activity change, negative = growth inhibition, usual class: inhibitors; actives 15% (n = 420,000); AID 686978, 2013; further: potency means the concentration at half of the fitted maximal effect; on the % scale 0 is the no-effect control and ±100 the full control effect; nearly all actives have a fitted effect of over 55% in size
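Readout: luminescence from CellTiter-Glo after 30 min in the dark at RT. Cells: DT40 Tdp1-/- with stable hTDP1, 400/well. Exposure: compounds alone, ≥48 hr, 37 °C.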
ASM inhibitor = blocks human secretory acid sphingomyelinase | P17405 | placental ASM, HMU-PC fluorogenic substrate, 60 min | Potency, µM (highest dose often 57.5 µM), without a hit: at the highest dose activity change, negative = inhibition, actives largely listed as inhibitors | actives 0.006% (n = 340,000) | AID 504937; further: potency means the concentration at half of the fitted maximal effect
Target sequence (P17405 47-631 limits assumed): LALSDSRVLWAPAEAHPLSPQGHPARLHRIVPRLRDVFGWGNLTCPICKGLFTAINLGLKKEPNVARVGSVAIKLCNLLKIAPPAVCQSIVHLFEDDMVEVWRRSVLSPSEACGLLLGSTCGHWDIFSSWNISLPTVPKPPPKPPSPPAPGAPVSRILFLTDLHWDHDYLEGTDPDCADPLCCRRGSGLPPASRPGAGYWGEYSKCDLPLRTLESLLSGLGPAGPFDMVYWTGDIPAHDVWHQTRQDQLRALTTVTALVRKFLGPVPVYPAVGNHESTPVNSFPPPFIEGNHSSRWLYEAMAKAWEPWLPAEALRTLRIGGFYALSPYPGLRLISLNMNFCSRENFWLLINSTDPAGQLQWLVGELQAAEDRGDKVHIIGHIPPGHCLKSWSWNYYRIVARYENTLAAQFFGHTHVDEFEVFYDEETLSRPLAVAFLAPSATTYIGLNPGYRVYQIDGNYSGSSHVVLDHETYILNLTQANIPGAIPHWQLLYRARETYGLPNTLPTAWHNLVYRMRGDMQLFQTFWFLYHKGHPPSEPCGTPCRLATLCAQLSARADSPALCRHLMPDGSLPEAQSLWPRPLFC
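Fluorescence read-out (Ex 386 nm, Em 447 nm) after stopping the reaction at pH 10. Enzyme: ASM from human placenta; substrate HMU-PC0, 9 uM final; 60 min, 37 °C. Compound preincubation 10 min, ambient temperature.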
TGFb SMAD3 inh = inhibitors of TGF-b signaling; HepG2 CAGA-GFP TGF-b/SMAD3 reporter, GFP fluorescence, 18 h; TGF-beta stimulated, 500 pg/mL final; Potency, µM (top dose mostly 46.1 µM), for inactives: top-dose activity, negative = inhibition, usual class: inhibitors; actives 1.2% (n = 410,000); further: potency means the concentration at half of the fitted maximal effect; on the % scale 0 is the no-effect control and ±100 the full control effect; nearly all actives have a fitted effect of over 65% in size
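HEPG2 CAGA-GFP, 1000 cells/well; 2 h settle, 37 C; cpd via pin tool; TGF-b 500 pg/mL final; 18 h, 37 C; GFP imaging ex488/em500-530; %Activity normalised to -TGF-b and +DMSO controls; CRC fit, curve class.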
HepG2 tox-1 = HepG2 cytotoxicity, counter-screen for TGF-b inhibitors. actives 0.76% (n = 410,000). Potency, µM (highest dose often 46.1 µM), without a hit: at the highest dose activity change, negative = cytotoxicity, usual class: cytotoxic. AID 588856. HepG2 CAGA-GFP viability, ATP luminescence, 18 h; further: potency means the concentration at half of the fitted maximal effect
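CellTiter-Glo luminescence gave cytotoxicity after 18 hours at 37 degrees C. The cells were HepG2 CAGA-GFP in 1% FBS DMEM, stimulated with 500 pg/mL TGF-beta after compound addition. %Activity was normalised to no-cell wells (complete cell-killing) and DMSO (no toxicity), and curves were fitted and classified.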
IL-1B inflam inh = inflammasome signaling inhibition, IL-1 beta readout. activity change, % at 57.5 µM. actives 4.7% (n = 360,000). THP-1 LPS/ATP IL-1B secretion, AlphaLISA, 16 h; hits give low values; in the data active means activity change below about -50%; inconclusive means mostly about -30% to -49%; further: on the % scale 0 is the no-effect control and ±100 the full control effect
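THP-1 cells pretreated 1 hr with compounds (up to 57.5 uM final), then stimulated with LPS (250 ng/mL final) plus ATP (1.25 mM final); secreted IL-1B measured by AlphaLISA after 16 hr, decreased signal indicating inhibition.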
DT40 TDP1 CPT = DT40-hTDP1 cell growth loss with CPT. chicken DT40 Tdp1-/-;hTDP1 cells + 20 nM CPT, ATP luminescence, 48 h. Potency, µM (series often up to 46.2 µM), inactives show top-dose activity change, negative = growth inhibition, usual class: inhibitors. actives 12% (n = 420,000). AID 686979; further: potency means the concentration at half of the fitted maximal effect; on the % scale 0 is the no-effect control and ±100 the full control effect; nearly all actives have a fitted effect of over 55% in size
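Chicken DT40 Tdp1-/- cells stably complemented with human TDP1 were seeded at 400 cells/well in medium containing 20 nM camptothecin, exposed to pin-transferred compounds, and grown at 37 °C for at least 48 hr. Viability was read as ATP luminescence.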
TGFb confirm = TGF-b pathway inhibition, cherry-pick retest; HepG2 CAGA-GFP TGF-b reporter, GFP fluorescence, 18 h; cells stimulated with TGF-beta, 500 pg/mL; Potency, µM (titrated, usually from 46.1 µM), inactives show at the top dose activity, negative = inhibition, usual class: inhibitors; actives 63% (n = 1,600); shares compounds with TGFb SMAD3 inh; further: potency means the concentration at half of the fitted maximal effect; on the % scale 0 is the no-effect control and ±100 the full control effect; nearly all actives have a fitted effect of over 65% in size
HepG2 tox-2 = toxic to HepG2 cells in TGF-b counterscreen. shares compounds with TGFb SMAD3 inh. HepG2 CAGA-GFP viability, ATP luminescence, 18 h; cells stimulated with TGF-beta, 500 pg/mL. Potency, µM (top dose mostly 46.1 µM), inactives show top-dose activity, negative = cytotoxicity, hits mostly inhibitors. actives 27% (n = 1,600). AID 720535; further: potency means the concentration at half of the fitted maximal effect; on the % scale 0 is the no-effect control and ±100 the full control effect; nearly all actives have a fitted effect of over 70% in size
CCL64 TGFb inh = blocks TGF-b signaling in CCL64 reporter cells; CCL64 CAGA-GFP reporter, TGF-b stimulated, GFP fluorescence, 18 h; actives 41% (n = 1,600); shares compounds with TGFb SMAD3 inh; Potency, µM (top dose mostly 46.1 µM), inactives show at the highest dose activity, negative = inhibition, hits mostly inhibitors; further: potency means the concentration at half of the fitted maximal effect; nearly all actives have a fitted effect of over 65% in size
TGFb COP inh = TGF-b inhibition validated with COP promoter | shares compounds with TGFb SMAD3 inh | AID 720537 | actives 3% (n = 1,600) | HepG2 COP-GFP TGF-b reporter, GFP fluorescence, 18 h; cells stimulated by added recombinant TGF-beta | Potency, µM (top dose mostly 46.1 µM), for inactives: at the highest dose activity, negative = inhibition, usual class: inhibitors; further: potency means the concentration at half of the fitted maximal effect; nearly all actives have a fitted effect of over 70% in size
The depositor's hits bear a star; i = inactive; ? = inconclusive; . = no result given. Unless noted, the call rests on the fitted dose curve; in most records, active means well fitted curve in the direction sought with a large enough effect; inconclusive means small, poorly fitted or top-dose-only effect, or another doubt; inactive means no such curve, though single readings can be large; an effect the other way counts as inactive or inconclusive.

SMILES | TDP1 cell noCPT | ASM inhibitor | TGFb SMAD3 inh | HepG2 tox-1 | IL-1B inflam inh | DT40 TDP1 CPT | TGFb confirm | HepG2 tox-2 | CCL64 TGFb inh | TGFb COP inh
COc1cc(S(=O)(=O)Nc2cccnc2)ccc1F | -7% | 0% | 6% | 4% | 6 | -3% | . | . | . | .
COC(=O)c1c(NC(NC(=O)C(C)(C)C)C(Cl)(Cl)Cl)sc2c1CCC2 (stereo not drawn) | ? | -23% | 13µM* | -2% | 44 | ? | 9.2µM* | ? | ? | 53%
CCC(=O)Nc1c(S(=O)(=O)c2ccccc2)c2nc3ccccc3nc2n1C(C)c1ccccc1 (stereo not drawn) | ? | i | 13µM* | -21% | ? | ? | ? | -21% | ? | 26%
Cc1ccc(NC(=O)C(=O)NCC(c2cccnc2)N2CCN(C)CC2)cc1 (stereo not drawn) | -8% | . | 0% | -32% | . | -12% | . | . | . | .
CC1=Nc2ccccc2/C1=C\c1sc(Nc2ccc(C)cc2)nc1O | 0.92µM* | -25% | 11µM* | -3% | -53* | 0.58µM* | 5.2µM* | ? | 5.2µM* | 17%
COC(=O)c1ccc2nc(-c3ccco3)c(Cc3cccc(F)c3)n2c1 | 18µM* | . | 14µM* | -19% | 28 | 16µM* | 21µM* | -12% | ? | 25%
Cc1ccccc1Oc1nc2ccccn2c(=O)c1/C=C(\C#N)c1nc2ccccc2[nH]1 | -11% | . | . | -28% | . | -22% | . | . | . | .
CCC(=O)NC(Nc1sc2c(c1C(=O)OC)CCC2)C(Cl)(Cl)Cl (stereo not drawn) | 15µM* | -14% | 11µM* | 9% | 11 | 15µM* | 21µM* | -10% | ? | -27%
CCOC(=O)Nc1nc(-c2ccccc2)c(C(=O)c2ccc(Cl)cc2)s1 | 0.92µM* | -19% | 8.9µM* | 16% | 36 | 0.73µM* | 7.3µM* | -9% | 9.2µM* | 3%
O=C(c1ccc(-c2ccccc2)cc1)C1CCCN(C(=O)Cn2cncn2)C1 (stereo not drawn) | ? | -10% | -18% | -36% | 16 | ? | . | . | . | .
Cc1cccc(C)c1NC(=O)C(C)NCc1cccs1 (stereo not drawn) | -25% | . | 1% | 7% | 6 | -21% | . | . | . | .
COc1ccc(C)c2sc(N(CCCN(C)C)C(=O)c3ccc(S(=O)(=O)N4CCc5ccccc5C4)cc3)nc12 | 2.3µM* | -27% | 5µM* | 7.1µM* | -96* | 2.9µM* | 4.6µM* | 5.2µM* | 5.2µM* | ?
Cc1ccc(OCCCC(=O)Nc2ccc(Cl)c(S(=O)(=O)N3CCOCC3)c2)cc1 | 18µM* | -25% | 8.9µM* | -27% | ? | ? | ? | ? | 3% | 1%
CCc1ccc2nc(SCC(=O)N3CCCCC3)c(C#N)cc2c1 | ? | 0% | -4% | -3% | 27 | ? | . | . | . | .
Cc1cccc(N2CCN(CC(=O)NCC3CCCCC3)CC2)c1C | ? | 4% | 10µM* | -38% | -24 | ? | -24% | -6% | ? | 12%
Cc1ccccc1C(=O)N1CCC(C(=O)Nc2ccccc2N2CCCC2)CC1 | -28% | -5% | 1% | -3% | 20 | -2% | . | . | . | .
C[C@@H]1CN([C@H](C)CO)C(=O)CCCn2cc(nn2)CO[C@H]1CN(C)C(=O)Nc1ccccc1F | -1% | . | -5% | -6% | 8 | 1% | . | . | . | .
Cc1ccc(C2(C)NC(=O)N(CC(=O)N3c4ccccc4NC(=O)CC3C)C2=O)cc1 (stereo not drawn) | 20% | 0% | 20% | 9% | 4 | -18% | . | . | . | .
CCSc1ncc(Cl)c(C(=O)Nc2ccccc2)n1 | -17% | -2% | 18% | 4% | 19 | -27% | . | . | . | .
CCOC(=O)C1CCCN(S(=O)(=O)c2cc3c4c(c2)CCN4C(=O)CC3)C1 (stereo not drawn) | ? | -6% | 15% | -13% | ? | ? | . | . | . | .
CC(=O)c1cccc(NC(=O)CSc2nc3ccccc3nc2Cc2ccc(F)cc2)c1 | -30% | . | 0% | -10% | . | ? | . | . | . | .
CCCC[C@@H]1CC2=C(C(=O)OC(C)(C)O2)[C@@H](c2ccc(F)cc2)O1 | ? | . | . | . | 4 | -20% | . | . | . | .
CCOC(=O)[C@H](N)/C=C(\C)CP(=O)(O)O | -5% | . | . | . | . | 8% | . | . | . | .
Cc1ccc(NC(=O)CN(C)C(=O)c2cc(-c3ccccc3)nn2-c2ccccc2)cc1 | ? | . | 11µM* | -1% | 3 | ? | 18µM* | -22% | 16µM* | 9%
CCCC(=O)NC(=S)Nc1cccc(Cl)c1N1CCCCC1 | ? | -16% | 7.9µM* | -87% | 64 | ? | 15µM* | ? | ? | 51%
CC(=O)OC(C)(C)/C=C/C(=O)[C@](C)(O)C1[C@H](O)C[C@@]2(C)C3CC=C4C(C=C(O[C@@H]5O[C@H](CO)[C@@H](O)[C@H](O)[C@H]5O)C(=O)C4(C)C)[C@]3(C)C(=O)C[C@]12C (stereo partly drawn) | 1.8µM* | 5% | 5µM* | -31% | -16 | 1.6µM* | 5.2µM* | ? | 3.3µM* | 3%
